Source: PubChem BioAssay (NCI)
About 79,000 compounds went through this panel and 15% of them were active in at least one assay; those are over-represented in the sample as a whole. Activity calls are given as the source filed them. Rule as the data show it: active = growth inhibition above about 70%; inactive = the rest.

Assay: NCI Yeast Anticancer Drug Screen. Data for the rad14 strain (AID 159);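 also: 0% = growth of vehicle-treated control cultures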
Settings: S. cerevisiae rad14 strain growth inhibition; at 33.0 µM; active compounds read high
Summary of the method: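 DNA repair-defective yeast, compound-exposed; % growth inhibition derived by comparison with vehicle-treated controls.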

| SMILES | growth inhibition |
| --- | --- |
| CCC/C(Cl)=N\OC(=O)Nc1cccc(C(F)(F)F)c1 | 23% (inactive) |
| [O-][n+]1c2ccc(O)cc2nc2ccc(Cl)cc21 | 58% (inactive) |
| Clc1ccccc1C1OC1c1ccccc1Cl (stereo not drawn) | -43% (inactive) |
| c1ccc2c(c1)c1ncccc1c1nccnc21 | 16% (inactive) |
| CC(=O)Nc1ccc2c(c1)C(=Nc1ccc(C(=O)O)cc1)c1ccccc1-2 | 30% (inactive) |
| COc1ccc(OC)c2cc3ccccc3cc12 | 4% (inactive) |
| COc1cc(C2c3cc4c(cc3OC(NNc3ccccc3)C2C)OCO4)cc(OC)c1OC (stereo not drawn) | 52% (inactive) |
| O=C1c2cc([N+](=O)[O-])ccc2-c2cccc(F)c21 | 42% (inactive) |
| CCCCCCCCCCCC(=O)N(C)C | 34% (inactive) |
| CCCCCCCCCCCC1=C(O)C(=O)C=C(O)C1=O | 96% (active) |
| Cc1ccc(CSC(N)=Nc2ccccc2)cc1C | 10% (inactive) |
| CCCCCCCCCCC1CCC(=O)O1 (stereo not drawn) | 15% (inactive) |
| O=[N+]([O-])c1cc(CCl)ccc1CCl | 95% (active) |
| Nc1ccc2c(c1)C(=O)c1cccc(N)c1C2=O | 57% (inactive) |
| CCCCCCCCCCNC(=O)OCC | 8% (inactive) |
| CC1=C(C)Cc2c(O)ccc(O)c2C1 | 13% (inactive) |
| COc1ccc2c(c1)C(=O)c1ccccc1C2 | 6% (inactive) |
| CCC(=O)OCCn1c2nc(=O)[nH]c(=O)c-2nc2cc(C)c(C)cc21 | 14% (inactive) |
| O=C(OCCN1CCCCCC1)C(c1ccsc1)C1CCCCC1 (stereo not drawn) | 43% (inactive) |
| Oc1c(Br)cc(Br)cc1C1CCCCC1 | 97% (active) |

| SMILES | growth inhibition |
| --- | --- |
| CC1(C)[C@@H]2CC[C@]1(C)[C@H](OC(=O)CSC#N)C2 | 43% (inactive) |
| S=C(N/N=C(/c1ccccc1)c1ccccn1)N1CCCCCC1 | -5% (inactive) |
| Cc1ccc2[nH]c3c(C)c4cc[n+](C)cc4c(C)c3c2c1 | 41% (inactive) |
| CNC(=O)OCc1c(COC(=O)NC)c(-c2ccc(-c3ccccc3)cc2)n(C)c1C | 13% (inactive) |
| COc1ccccc1/C=C1\Sc2scc(-c3cccc([N+](=O)[O-])c3)[n+]2C1=O | 97% (active) |
| O=[N+]([O-])c1ccc2c(c1)C(N1CCN(CCO)CC1)Cc1ccc(F)cc1S2 (stereo not drawn) | 15% (inactive) |
| Cc1ccc(CCC2=CCCc3c2ccc2ccccc32)cc1 | 6% (inactive) |
| O=[N+]([O-])c1cccc2nccc(NCCCO)c12 | 75% (active) |
| Cc1ccc(-n2cc(-c3ccc(Cl)cc3)c(C#N)c2N)cc1 | -12% (inactive) |
| Cc1ccc(S/N=C\c2ccccc2O)cc1 | -3% (inactive) |
| O=C(O)C1OC1(c1cccc(Cl)c1)c1ccccc1Cl (stereo not drawn) | 75% (active) |
| NC(=S)N/N=C\c1nccc2ccccc12 | 98% (active) |
| Clc1cccc(C(Nc2nncs2)Nc2nncs2)c1Cl | 19% (inactive) |
| O=C(OCC=C1CCCC1)c1cc([N+](=O)[O-])cc([N+](=O)[O-])c1 | 71% (active) |
| O=C(Nc1ccccc1)C(=O)C(C(=O)c1ccccc1)C(c1ccccc1)c1ccccc1 (stereo not drawn) | 18% (inactive) |
| N#CN1C2CCC1CC(=O)C2 | -2% (inactive) |
| COc1ccccc1C(=O)OCC1CCCN2CCCCC12 (stereo not drawn) | 98% (active) |
| CCNc1nnc(CSc2nc(-c3ccccc3)c(-c3ccccc3)[nH]2)s1 | 58% (inactive) |
| O=C1c2ccccc2-c2n[nH]c3cccc1c23 | 23% (inactive) |

Same assay, conditions: S. cerevisiae rad14 strain growth inhibition; at 100.0 µM; active compounds read high

| SMILES | growth inhibition |
| --- | --- |
| CCC/C(Cl)=N\OC(=O)Nc1cccc(C(F)(F)F)c1 | 20% (inactive) |
| [O-][n+]1c2ccc(O)cc2nc2ccc(Cl)cc21 | 73% (active) |
| Clc1ccccc1C1OC1c1ccccc1Cl (stereo not drawn) | -9% (inactive) |
| c1ccc2c(c1)c1ncccc1c1nccnc21 | 11% (inactive) |
| CC(=O)Nc1ccc2c(c1)C(=Nc1ccc(C(=O)O)cc1)c1ccccc1-2 | 97% (active) |
| COc1ccc(OC)c2cc3ccccc3cc12 | 18% (inactive) |
| COc1cc(C2c3cc4c(cc3OC(NNc3ccccc3)C2C)OCO4)cc(OC)c1OC (stereo not drawn) | 75% (active) |
| O=C1c2cc([N+](=O)[O-])ccc2-c2cccc(F)c21 | 61% (inactive) |
| CCCCCCCCCCCC(=O)N(C)C | 99% (active) |
| CCCCCCCCCCCC1=C(O)C(=O)C=C(O)C1=O | 80% (active) |
| Cc1ccc(CSC(N)=Nc2ccccc2)cc1C | 64% (inactive) |
| CCCCCCCCCCC1CCC(=O)O1 (stereo not drawn) | 99% (active) |
| O=[N+]([O-])c1cc(CCl)ccc1CCl | 97% (active) |
| Nc1ccc2c(c1)C(=O)c1cccc(N)c1C2=O | 88% (active) |
| CCCCCCCCCCNC(=O)OCC | 99% (active) |
| CC1=C(C)Cc2c(O)ccc(O)c2C1 | 47% (inactive) |
| COc1ccc2c(c1)C(=O)c1ccccc1C2 | 7% (inactive) |
| CCC(=O)OCCn1c2nc(=O)[nH]c(=O)c-2nc2cc(C)c(C)cc21 | -3% (inactive) |
| O=C(OCCN1CCCCCC1)C(c1ccsc1)C1CCCCC1 (stereo not drawn) | 52% (inactive) |
| Oc1c(Br)cc(Br)cc1C1CCCCC1 | 98% (active) |

| SMILES | growth inhibition |
| --- | --- |
| CC1(C)[C@@H]2CC[C@]1(C)[C@H](OC(=O)CSC#N)C2 | 97% (active) |
| S=C(N/N=C(/c1ccccc1)c1ccccn1)N1CCCCCC1 | -1% (inactive) |
| Cc1ccc2[nH]c3c(C)c4cc[n+](C)cc4c(C)c3c2c1 | 90% (active) |
| CNC(=O)OCc1c(COC(=O)NC)c(-c2ccc(-c3ccccc3)cc2)n(C)c1C | 75% (active) |
| COc1ccccc1/C=C1\Sc2scc(-c3cccc([N+](=O)[O-])c3)[n+]2C1=O | 94% (active) |
| O=[N+]([O-])c1ccc2c(c1)C(N1CCN(CCO)CC1)Cc1ccc(F)cc1S2 (stereo not drawn) | 93% (active) |
| Cc1ccc(CCC2=CCCc3c2ccc2ccccc32)cc1 | 13% (inactive) |
| O=[N+]([O-])c1cccc2nccc(NCCCO)c12 | 91% (active) |
| Cc1ccc(-n2cc(-c3ccc(Cl)cc3)c(C#N)c2N)cc1 | 5% (inactive) |
| Cc1ccc(S/N=C\c2ccccc2O)cc1 | 1% (inactive) |
| O=C(O)C1OC1(c1cccc(Cl)c1)c1ccccc1Cl (stereo not drawn) | 91% (active) |
| NC(=S)N/N=C\c1nccc2ccccc12 | 99% (active) |
| Clc1cccc(C(Nc2nncs2)Nc2nncs2)c1Cl | 71% (active) |
| O=C(OCC=C1CCCC1)c1cc([N+](=O)[O-])cc([N+](=O)[O-])c1 | 97% (active) |
| O=C(Nc1ccccc1)C(=O)C(C(=O)c1ccccc1)C(c1ccccc1)c1ccccc1 (stereo not drawn) | 36% (inactive) |
| N#CN1C2CCC1CC(=O)C2 | 8% (inactive) |
| COc1ccccc1C(=O)OCC1CCCN2CCCCC12 (stereo not drawn) | 99% (active) |
| CCNc1nnc(CSc2nc(-c3ccccc3)c(-c3ccccc3)[nH]2)s1 | 55% (inactive) |
| O=C1c2ccccc2-c2n[nH]c3cccc1c23 | 28% (inactive) |
